In PubChem BioAssay (NCATS):
Records with an inconclusive call do not appear. A call without a number means that no potency is given here. A number with no mark means an inactive call. Activity calls are given as the source filed them. Calls follow the shape of the dose curve; as a rule, active = well fitted inhibition curve with a large enough effect; inconclusive = small, poorly fitted or top-dose-only effect; inactive = flat fitted curve, though single readings scatter.

experiment: qHTS for Inhibitors of Plasmodium falciparum (DD2) proliferation (AID 504314);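 as to activity, negative = inhibition: parasite DNA measured by SYBR Green fluorescence after red cell lysis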; details: P. falciparum Dd2 in erythrocytes, SYBR Green growth, 72 h; series mostly up to 6.11 µM
Procedure, shortened: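 Fluorescence read-out (ex 485/em 535 nm) of SYBR Green-stained parasite DNA quantifies intraerythrocytic growth. Cultures at 0.3% parasitemia and 2.5% hematocrit were treated for 72 h; data normalized to DMSO and 0.29 uM artemisinin wells.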
Potency is read from the fitted curve at half-maximal effect.

| Structure (SMILES) | Potency | activity, negative = inhibition |
| --- | --- | --- |
| C[C@@H]1CC[C@H]2C(=O)N(Cc3cccc([N+](=O)[O-])c3)C[C@@H](O)CN2[C@@H]1c1ccc(Br)cc1 | inactive | – |
| COc1ccc2c(c1)O[C@@H](c1ccc3c(c1)OCO3)[C@H](OC(=O)Nc1ccc(C)c(Br)c1)C2=O | inactive | – |
| CCN1C(=NCCCCO)NC(c2cccc(C(F)(F)F)c2)C(C(=O)OC)=C1C (stereo unspecified) | inactive | – |
| O=C1Nc2cccc(Br)c2[C@@]12O[C@H](COc1ccccc1)CC1=CCC[C@H]12 | inactive | – |
| C#CCN1C(=O)CC[C@@]23C1=NC(C(=O)OC)=C(C(=O)OC)[C@@H]2N(CC=C(C)C)c1ccccc13 | inactive | – |
| CCN1C(=O)[C@@H]2[C@H]3[C@H](O)[C@H](O)CC(=NOC[C@H]4O[C@H](c5ccccc5)C=C[C@H]4Oc4ccc(OC)cc4)[C@@H]3CC[C@H]2C1=O | inactive | – |
| CCCCCCCC1=Cc2ccc(F)cc2C(C(C(C)=O)C(=O)OC)N1C(=O)OC (stereo unspecified) | inactive | – |
| COC(=O)C1=C(C(=O)OC)[C@@H]2N(C)c3ccccc3[C@@]23CCC(=O)N(Cc2ccc(OC)cc2)C3=N1 | inactive | – |
| COc1ccc(COC(=O)NN=C2C[C@@H](O)[C@@H](O)[C@@H]3[C@H]4C(=O)N(C[C@@H]5CCCO5)C(=O)[C@@H]4CC[C@@H]23)cc1 | inactive | – |
| COC(=O)CC=C1c2ccccc2C[C@H](OC)[C@@H]1C | inactive | – |
| C[C@H](O)CON1C(=O)c2ccccc2C1=O | inactive | – |
| CC(C)CON=C1C[C@@H](O)[C@@H](O)[C@@H]2[C@H]3C(=O)N(Cc4ccc5c(c4)OCO5)C(=O)[C@@H]3CC[C@@H]12 | inactive | – |
| O=C1[C@H]2[C@@H]3[C@@H](O)[C@H](O)CC(=NOCc4ccccc4)[C@H]3CC[C@H]2C(=O)N1C1CCCCC1 | inactive | – |
| COc1ccc([C@]23Cc4cc(OC)c(OC)cc4[C@H](O2)C2=C(CC4(CCCCC4)OC2=O)O3)cc1 | inactive | – |
| Cc1ccc2[nH]c3nc(CCCn4ccnc4-c4ccccc4)nnc3c2c1 | inactive | – |
| C=CCN1c2ccccc2[C@]23CCC(=O)N(CCCOC(C)C)C2=NC(C(=O)OC)=C(C(=O)OC)[C@H]13 | inactive | – |
| COC(=O)N[C@H](C[N+](=O)[O-])c1cccc(C)c1 | inactive | – |
| CC=COC(=O)N[C@@H](c1ccccc1)[C@]1(C(=O)OCC)CCCC1=O | inactive | – |

| Structure (SMILES) | Potency | activity, negative = inhibition |
| --- | --- | --- |
| COc1cc(CCN2C(=O)NC(c3ccccc3)C(C(C)=O)=C2C)cc(OC)c1OC (stereo unspecified) | inactive | – |
| C[C@@H]1C=CCC(=O)N[C@@H](c2ccccc2)[C@H](C)C=CCC(=O)N[C@@H]1c1ccccc1 | inactive | – |
| COc1ccc(C=CNC(=O)c2ccc(OC)cc2)cc1 | inactive | – |
| COc1ccc2c(c1)C(=O)[C@H](OC(=O)N[C@H]1CCCc3ccccc31)[C@@H](c1ccc(OC)c(Br)c1)O2 | inactive | – |
| COC(=O)C1(C(=O)OC)C[C@@H]2CON=C2[C@@H]1c1ccccc1 | inactive | – |
| COC(=O)[C@@H]1[C@@H](c2ccccc2)NC(=O)N(CCc2cc(OC)c(OC)c(OC)c2)[C@@H]1C | inactive | – |
| C=CC[C@@H]1C=CC(ON=CC[C@@H]2C=C[C@@H](OC(C)=O)[C@@H](COC(C)=O)O2)[C@H](CO)O1 (stereo partly specified) | inactive | – |
| COC(=O)C1=C(C)N(Cc2ccccc2)C(=NCCc2ccccn2)NC1c1cccc(C(F)(F)F)c1 (stereo unspecified) | 948 nM (active) | – |
| C[C@H](NC(=O)N1CCc2nc(COc3ccccc3)c3c(c2C1)CO[C@@H](C)C3)c1ccccc1 | – | -0.0576% [at 1.12 µM] |
| COCC(=O)C(C(=O)OC)[C@H](CCc1ccccc1)NC(=O)OC (stereo partly specified) | inactive | – |
| COc1ccc(NC(=O)N2CCc3nc(-c4ccc(OC)cc4C)c4c(c3C2)CO[C@@H](c2ccccc2)C4)cc1 | inactive | – |
| COC1=C[C@H](C(=O)N2CCCC2)[C@H](C)[C@@H](c2ccccc2)CC1=O | inactive | – |
| COC(=O)C1=C(C(=O)OC)[C@@H]2N(CC=C(C)C)c3ccccc3[C@@]23CCC(=O)N(CCc2ccccn2)C3=N1 | inactive | – |
| COc1ccc2c(c1)O[C@H](c1ccc3c(c1)OCO3)[C@@H](OC(=O)NCc1ccc3c(c1)OCO3)C2=O | inactive | – |
| COC(=O)CC1c2ccccc2C(Cc2ccc3c(c2)OCO3)=C(C)N1C(=O)OC (stereo unspecified) | inactive | – |
| COCCN1C(=O)NC(c2ccc(Br)cc2)C(C(C)=O)=C1C (stereo unspecified) | inactive | – |
| COC(=O)C1=NOC2(C=C(Br)C(OC)=C(Br)C2=O)C1 (stereo unspecified) | inactive | – |
| COc1ccc(N2C=C3C(=O)C(C)(OC(=O)C4CCCC4)C(=O)C=C3C=C2c2ccsc2)cc1 (stereo unspecified) | – | -0.73% [at 1.12 µM] |
